# Source: PubChem
# This excerpt belongs to a sample that is enriched for hits.
# Methyltransferases: Primary Screen for Target Class Profiling of Small Molecule Inhibitors of Methyltransferases | 25,000 compounds, 3.9% hits | calls only at 40 µM | purified enzyme, MTase-Glo SAH luminescence; active compounds read low; call rule not given here
#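 Each enzyme was reacted with SAM and its substrate, with compounds tested once at 40 uM; SAH formed was read by MTase-Glo luminescence.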
# MTase-Glo ctr: inhibits MTase-Glo coupling enzymes without methyltransferase | shares compounds with Methyltransferases | MTase-Glo coupled enzymes, SAH conversion luminescence, no MTase | Potency, µM (titrated, usually from 57.3 µM), inactives show top-dose activity change, negative = inhibition, actives largely listed as inhibitors | 180 compounds, 6% hits; active = well fitted inhibition curve with a large enough effect; inconclusive = small, poorly fitted or top-dose-only effect; note: potency is the fitted concentration of half-maximal effect
# * marks the source's active call; other numbers are inactive results; i = inactive; ? = inconclusive; + = active, no number; [ ] = remark or other dose. % is set by controls: 0 for no effect and ±100 for the full control effect.
SMILES,Methyltransferases,others
COc1cccc(Nc2ccnc(-c3nnc(C)n3C3CCCCC3)c2)c1,+,MTase-Glo ctr=-4%[85.7 µM]
CCC(C)NC(=O)c1ccc2c(=O)n(C)c3nn(CC(=O)c4ccc(C)cc4C)c(=O)n3c2c1 (configuration not stated),i,
CC(C)CCn1c(=O)c2ccc(C(=O)NC3CCCCC3)cc2n2c(=O)n(CC(=O)NC(C)C)nc12,i,
COc1ccc(-n2c(=O)[nH]c3cccnc32)cc1OC,i,
N#Cc1cccnc1-c1cccc(C(=O)NCCNC(=O)c2ccccc2)c1,i,
COc1ncccc1-c1cc2c(ccn2CC2CCN([S+](C)(=O)[O-])CC2)c(N2CCOCC2)n1,+,MTase-Glo ctr=-1%
O=C(Cn1ccc2cc(S(=O)(=O)N3CCCCC3)ccc21)NCc1cccc(F)c1,i,
CC1(CO)CC(O)[C@]2(C(=O)O)CCC34CC3(C=CC3[C@]5(C)C(CC[C@]34C)C(C)(CO)[C@@H](O)[C@H](O)[C@@H]5O)C2C1 (some centres not stated),+,
COc1ccccc1CNC(=O)C1(C)Cn2c(cc3ccccc32)C(=O)N1Cc1ccc(F)cc1 (configuration not stated),i,
COCCN1C(=O)c2cc3occc3n2CC1(C)C(=O)NC1CCCCCCC1 (configuration not stated),i,
COc1ccc2[nH]c(CNc3cc(C4CC(N)C4)nc(C)n3)cc2c1 (configuration not stated),+,MTase-Glo ctr=-1%
CNC(=O)c1c(F)cccc1Nc1nc(Nc2cc3c(cc2OC)CCN3C(=O)CN(C)C)nc2[nH]ccc12,i,
COc1ccc(OCc2cc(C(=O)NC(CO)C(C)C)no2)c2ccccc12 (configuration not stated),+,MTase-Glo ctr=2%
O=C(c1ccc(Cl)cc1)N1CC2(CCN(CC3CC3)CC2)Cc2ccccc21,+,MTase-Glo ctr=-1%
CC1(C(=O)NC2CCCC2)Cn2c(c(-n3cccc3)c3ccccc32)C(=O)N1Cc1ccco1 (configuration not stated),i,
Cn1c(=O)n(C)c2cc(S(=O)(=O)Nc3ccccc3)c(Cl)cc21,i,
Cc1noc2c(N3CCOCC3)cc(-c3cccs3)nc12,+,MTase-Glo ctr=2%[85.7 µM]
Cc1cccc(N2C(=O)c3ccccc3CC2(C)C(=O)NCc2ccccc2)c1 (configuration not stated),i,
CC(C)Cn1c(=O)c2cc(F)ccc2n2c(SCC(=O)NCc3ccccc3Cl)nnc12,i,
C[C@H](Oc1ccc(S(C)(=O)=O)cc1C(=O)N1CCN(c2ncc(C(F)(F)F)cc2F)CC1)C(F)(F)F,i,
CCOC(=O)c1cc2n(n1)CC(C)(C(=O)NC1CCC(C)CC1)N(c1ccccc1CC)C2=O (configuration not stated),i,
COc1cccc(CN2C(=O)CSc3c(c4ccccc4n3C)C2C(=O)NCCCOC(C)C)c1 (configuration not stated),i,
COCCN1C(=O)c2cc3ccccc3n2CC1(C)C(=O)NC1CCCC1 (configuration not stated),i,
CN(CCN1C(=O)c2cc3occc3n2CC1(C)C(=O)NC1CCCCCC1)C1CCCCC1 (configuration not stated),i,
COc1cccc(C2c3cccn3-c3sc4c(c3CN2C(=O)Nc2cccc(C)c2)CCCC4)c1 (configuration not stated),i,
SMILES,Methyltransferases,others
COc1ccc(CNC(=O)c2ncn3c2C(=O)N(C2CC2)C(C)(C(=O)NCc2ccc(C)cc2)C3)cc1 (configuration not stated),i,
COc1ccc(C(=O)CSc2nnc3n(CC(C)C)c(=O)c4ccc(C(=O)NC(C)C)cc4n23)cc1,i,
CCOc1ccc(C(=O)Cn2nc3n(C)c(=O)c4ccc(C(=O)NC(C)CC)cc4n3c2=O)cc1 (configuration not stated),i,
COc1ccccc1CNC(=O)c1cc2n(n1)CC(C)(C(=O)NC1CCCCCC1)N(C)C2=O (configuration not stated),i,
COc1ccccc1CCNC(=O)c1cc2n(n1)CC(C)(C(=O)NCc1ccc(C)cc1)N(C)C2=O (configuration not stated),i,
CC(=O)Nc1ccc(C(=O)NCc2nn(Cc3ccccc3)c3ccccc23)cc1,i,
O=C(CCCc1nnc2n3nc(-c4ccccc4)nc3c3ccccc3n12)NCCc1ccccc1,i,
CSc1ccc(CN2C(=O)c3ccc(-c4ccco4)n3CC2(C)C(=O)NC2CCCCCC2)cc1 (configuration not stated),i,
CCOc1ccc(CN2C(=O)c3cc4ccccc4n3CC2(C)C(=O)NCc2ccccc2)cc1OC (configuration not stated),i,
Nc1nc(C2CC(O)C2)cc(N2CC(N3CCOCC3)C2)n1 (configuration not stated),i,
CN1C(=O)c2cc(C(=O)NCc3ccc4c(c3)OCO4)nn2CC1(C)C(=O)NCc1ccc(F)cc1 (configuration not stated),i,
CC(C)Cn1c(=O)c2ccc(Cl)cc2n2c(SCC(=O)NC3CCCCC3)nnc12,i,
